Experimental findings from PubChem BioAssay AID2501 (Southern Research Specialized Biocontainment Screening …, 2010) are described below.

Structures are written as SMILES. About 1,200 (55%) of roughly 2,200 compounds were called active. The set was probably picked from earlier hits. The list shows a part of the results. Values without a mark were called inactive. Cut-off not given; nearly all actives show IC50 up to about 92 µM.

What is called IC50 is the concentration at which inhibition is half-maximal. For orientation: inhibition means the change of the read-out against control, counted positive when it falls.

The nature of the assay: counter assay for TAg ATPase ADP read-out – biochemical, ADP-Hunter, fluorescence, counter-screen (AID 2501).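 Further: purified T antigen ATPase.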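 On inhibition: 0% = enzyme with vehicle and 100% = reference inhibitor wells; higher means more inhibition.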 As to conditions: series mostly up to 100 µM; inhibition: at the top concentration. (A counterscreen serves to expose hits that act by an unwanted route or on another target.)
On to `CCN1CCN(c2ccc(N)cc2C)CC1`, for which the IC50 was 4 µM (active).

With `O=c1cc(-c2ccc(O)c(O)c2)oc2c(C3O[C@H](CO)[C@@H](O)[C@H](O)[C@H]3O)c(O)cc(O)c12` (stereo not given in full), the IC50 is 4.81 µM (active).

Regarding `C1=Cc2ccccc2Nc2ccccc21`, the half-inhibitory concentration (IC50) is 4.79 µM (active).

Consider `CN1C2CCC1CC(=NO)C2`, for which the “inhibition” value is 23.1%.

In the case of `CCN(CC)c1ccc(/C=C2\C(=O)NC(=O)N(Cc3ccco3)C2=O)cc1`, the “inhibition” value was 11.5%.

As to `COc1ccc(/C=C2/C(=O)N(Cc3ccco3)C(=O)N(C(C)C)C2=O)cc1`, the “inhibition” value is 23%.

In the case of `CCN(CC)c1ccc(N=Cc2c(O)n(-c3ccccc3C)c(=O)[nH]c2=O)cc1`, the IC50 is 7.13 µM (active).

Take `Cc1ccccc1N1C(=O)NC(=O)/C(=C\c2cnn(-c3ccccc3)c2)C1=O`: the “inhibition” value is 26.2%.

As to `N/C(=N\N=C\c1ccc(O)cc1O)N[N+](=O)[O-]`, the IC50 is 4.1 µM (active).

As to `COC(=O)C1=Nc2ccccc2/C1=C\c1c(O)n(-c2ccc(OC)cc2)c(=O)[nH]c1=O`, the “inhibition” value was 4.61%.

With `CCCCC(=O)N/N=C/c1c(O)n(Cc2ccco2)c(=O)[nH]c1=O`, the “inhibition” value was 9.68%.

For `O=C(c1ccc2nc(-c3ccco3)c(-c3ccco3)nc2c1)N1CCC2(CC1)OCCO2`, the “inhibition” value is -35.8%.

`CCOc1cc(-c2ccc(N)c(OCC)c2)ccc1N`: the IC50 was 1.03 µM (active).

As to `O=C(CN1CCCC1=O)N1CCOCC1`, the “inhibition” value was 13.2%.

Regarding `C=C(C=O)CC1CC(O)[C@]2(C)OC3CC4OC5C[C@]6(C)O[C@]7(C)CCC8OC9C[C@]%10(C)OC%11C(C)=CC(=O)OC%11CC%10OC9C[C@@H](C)C8OC7CC6O[C@]5(C)CC5OC5C4OC3CC2O1` (stereo not given in full), the “inhibition” value was 8.3%.

Regarding `O=C1NC(=S)N(c2ccc(F)cc2)C(=O)/C1=C\c1ccoc1`, the “inhibition” value was 21.9%.

For `CNC(C)Cc1ccccc1Sc1ccc(O)cc1` (stereo not given), the IC50 was 2.47 µM (active).

For `Cc1ccccc1-n1c(O)c(C=Nc2ccc(N(C)C)cc2)c(=O)[nH]c1=O`, the half-maximal inhibitory concentration (IC50) was 5.9 µM (active).

With `COc1cccc(-n2c(/C=C/c3ccc(O)c(O)c3)nc3ccccc3c2=O)c1`, the IC50 is 7 µM (active).

For the molecule `O=C(O)c1cc[c]([Hg][Cl])cc1`, the “inhibition” value was 1.39%.

Consider `COc1ccc(N2C(=O)/C(=C/c3ccco3)C(=O)NC2=S)cc1`, for which the “inhibition” value is 20.8% [at 50 µM].

On to `CCN(CC)C(=O)c1ccc2c(c1)C1C(Cl)C(Sc3ccccc3[N+](=O)[O-])CC1C(C(=O)O)N2` (stereo not given), for which the “inhibition” value is -62%.

Regarding `O=C1NC(=O)N(c2ccccc2)C(=O)/C1=C/C=C/c1ccco1`, the “inhibition” value was 12.3% [at 50 µM].

On to `Oc1ccc(C[C@H]2NCCc3cc(O)c(O)cc32)cc1O`, for which the “inhibition” value was -137%.

Take `O=C1NC(=O)C(=Cc2ccc(-c3ccccc3[N+](=O)[O-])o2)C(=O)N1`: the “inhibition” value is 11.2%.

For `CC1=NCCc2c1[nH]c1cc(O)ccc21`, the IC50 was 4.35 µM (active).

`CN(C)[C@@H]1C(=O)C(C(N)=O)=C(O)[C@@]2(O)C(=O)C3=C(O)c4c(O)cccc4[C@@](C)(O)[C@H]3C[C@@H]12`: the “inhibition” value is 6.46%.

Take `CN(C)c1ccc(C=C2C(=O)NC(=S)NC2=O)cc1[N+](=O)[O-]`: the “inhibition” value is -11.9%.

As to `CCN(CC)c1ccc(N=Cc2c(O)n(-c3cc(OC)ccc3OC)c(=O)[nH]c2=O)cc1`, the IC50 was 6.82 µM (active).

With `CC[C@H](C)/C=C(C)/C=C/C1=CC2=C(Cl)C(=O)[C@@](C)(OC(C)=O)C(=O)C2=CO1`, the “inhibition” value was -25.2%.

Turning to `COc1cc2c(ccc3cc(OC)c(OC)c(O)c32)cc1O`, the IC50 is 39.6 µM (active).

Regarding `Cc1cccc(N2C(=O)NC(=O)/C(=C/c3ccc(-c4ccc(C(=O)O)c(Cl)c4)o3)C2=O)c1`, the “inhibition” value was -17.8%.

In the case of `Cc1ccc(/C=C2\C(=O)NC(=S)N(c3cccc(F)c3)C2=O)o1`, the “inhibition” value was 3.87%.

As for `COc1cc2c(cc1OC)-c1c(OC)c(OC)cc3c1[C@H](C2)[N+](C)(C)CC3`, the “inhibition” value was 6.19%.

As for `N/C(=N\N=C/c1ccc(-c2ccc(O)c(C(=O)O)c2)o1)N[N+](=O)[O-]`, the “inhibition” value was 10.8%.

Consider `Cc1cc(/C=C2\C(=O)NC(=O)N(c3ccc(Cl)cc3)C2=O)c(C)n1-c1sc2c(c1C#N)CCCC2`, for which the “inhibition” value is -16.8%.

As for `O=c1[nH]c(=O)n(Cc2ccccc2)c(O)c1/C=C1\C=Nc2ccccc21`, the “inhibition” value was -2.85%.

Take `CN1CCN(/N=C/c2c[nH]c3ccccc23)CC1`: the half-maximal inhibitory concentration (IC50) is 6.59 µM (active).

Take `CCCCN1C(=O)/C(=C/C=C/c2ccco2)C(=O)NC1=S`: the “inhibition” value was -21.3%.

`COc1cc2c(cc1OC)CC[N+](C)=C2`: the “inhibition” value was 10.2%.

Consider `Cc1ccc2c(c1)=NC(=O)/C(=C/c1c(O)[nH]c(=O)[nH]c1=O)C=2`, for which the “inhibition” value was 0.6%.

Consider `O=C1NC(=O)N(c2cccc(Cl)c2)C(=O)/C1=C\c1ccc(Sc2nc3ccccc3[nH]2)o1`, for which the “inhibition” value was 19.3% [at 50 µM].

As for `O=C(O)CCn1cc(C=C2C(=O)NC(=S)NC2=O)c(-c2cccc(Cl)c2)n1`, the “inhibition” value is 11.7%.

Consider `O=C1N[C@H](Cc2ccccc2)C(=O)N2[C@@H]3[C@H](C[C@@H]12)c1ccccc1N3OOSc1ccccc1`, for which the “inhibition” value is -26.1%.

Consider `Cc1cccc(OCCn2cccc2/C=C2/C(=O)NC(=O)N(Cc3ccco3)C2=O)c1`, for which the “inhibition” value was 23.1%.

For `COc1cc(/C=C2\C(=O)NC(=O)N(CCc3ccc(F)cc3)C2=O)ccc1O`, the concentration for half-maximal inhibition (IC50) was 6.23 µM (active).

In the case of `CN1C(=O)/C(=C/c2cccn2-c2ccc3ccccc3c2)C(=O)NC1=S`, the “inhibition” value was -18.3%.

Take `O=C1NC(=O)N(c2ccccc2F)C(=O)/C1=C/c1ccc(Sc2nc3ccccc3[nH]2)o1`: the “inhibition” value was 11.5%.

Regarding `O=C1NC(=O)C(=Cc2cc3c(cc2[N+](=O)[O-])OCO3)C(=O)N1`, the “inhibition” value is -5.04%.

As to `CN(C)c1ccc(NC(=O)CN2C(=O)CN=C(c3ccccc3)c3ccccc32)cc1`, the concentration for half-maximal inhibition (IC50) is 9.96 µM (active).

For `CNC(=O)Oc1ccc(-c2cn3cc(Cl)ccc3n2)cc1`, the “inhibition” value is 15%.

Take `COc1cccc(N2C(=O)NC(=O)/C(=C\c3ccc([N+](=O)[O-])s3)C2=O)c1`: the “inhibition” value is 17.5%.

Consider `CC(Cc1ccccc1Sc1ccc(O)cc1)N(C)C` (stereo not given), for which the IC50 was 1.99 µM (active).

In the case of `COc1cc2c(cc1O)CC[n+]1cc3c(OC)c(OC)ccc3cc1-2`, the IC50 was 4.22 µM (active).

As for `CCCCN1C(=O)/C(=C/c2ccc(N(C)C)cc2)C(=O)N(Cc2ccco2)C1=O`, the “inhibition” value is 13.8%.

With `O=C1NC(=O)N(c2ccc(Cl)cc2)C(=O)/C1=C\c1ccc(Sc2nc3ccccc3[nH]2)o1`, the “inhibition” value is 21.8%.

Take `CC1CN=C(Nc2ccc(N(C)C)cc2)S1` (stereo not given): the half-maximal inhibitory concentration (IC50) is 7.09 µM (active).

On to `O=c1c(O)c(-c2ccc(O)c(O)c2)oc2cc(O)cc(O)c12`, for which the IC50 is 98.5 µM (active).

As for `O=C(O)c1c[nH]c2ccc(S(=O)(=O)N(CCCl)CCCl)cc12`, the “inhibition” value is -5.36%.

`COc1cc(C=C2C(=O)NC(=O)NC2=O)ccc1O`: the concentration for half-maximal inhibition (IC50) was 19.6 µM (active).

Regarding `Cc1ccc2c(c1)C1CN(C)CCC1N2C(=O)Nc1cccc(C(F)(F)F)c1` (stereo not given), the “inhibition” value was 17.6%.

As to `COc1ccc(/C=C2/C(=O)NC(=S)N(C3CC3)C2=O)cc1CN1C(=O)c2ccccc2C1=O`, the “inhibition” value was 2.18%.

Consider `N#CSCC(=O)N1c2ccccc2CCc2ccccc21`, for which the “inhibition” value was -23.4%.

Take `Oc1ccc(/C=N/NP(=S)(c2ccccc2)c2ccccc2)cc1O`: the IC50 is 35.3 µM (active).

Turning to `CP(=O)(Nc1ccccc1)C(Cl)(Cl)Cl` (stereo not given), the “inhibition” value was -27.6%.

Consider `CCCN1CCc2cccc3c2[C@H]1Cc1ccc(O)c(O)c1-3`, for which the “inhibition” value was -48.6%.

Turning to `O=C(O)c1cccc2c1NC(C(=O)O)C1CC(Sc3ccccc3[N+](=O)[O-])C(Cl)C21` (stereo not given), the “inhibition” value is -28.6%.

For the molecule `CC(C)Nc1ccc(Nc2ccccc2)cc1`, the IC50 is 5.82 µM (active).

In the case of `O=C1NC(=S)NC(=O)C1=Cc1ccc(Br)s1`, the “inhibition” value is 6.21%.

In the case of `O=C1NC(=O)C(=Cc2ccc(-c3ccc(F)cc3O)o2)C(=O)N1`, the “inhibition” value was -9.03% [at 50 µM].
